Screening data from PubChem.
HEK293 cAMP cs: qHTS Assay for Agonists of the Thyroid Stimulating Hormone Receptor: Activators of Intracellular cAMP Concentrations in Parental HEK 293 | parental HEK293 CNG cAMP sensor, membrane potential fluorescence | Potency, µM (highest dose often 57.1 µM), for inactives: at the highest dose activation, most hits filed as activators | hit rate 2.5% among 73,000 | AID 938, 2007; further: potency means the concentration at half of the fitted maximal effect; % of control where 0% means no effect; nearly all actives have a fitted effect of over 55% in size
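Parental HEK 293 cells stably expressing a modified CNG channel (no TSHR) report cAMP rise as membrane depolarization. Membrane potential dye with 100 uM RO 20-1724 was loaded for 60 min at room temperature, then compound added for 30 min; fluorescence read at 590 nm.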
TSHR agonist: qHTS Assay for Agonists of the Thyroid Stimulating Hormone Receptor. Thyrotropin receptor (Homo sapiens), P16473. HEK293-CNG-TSHR cells (CNG channel as cAMP sensor), membrane potential dye, cAMP. Potency, µM (highest dose often 57.1 µM), for inactives: at the highest dose activation, hits mostly activators. hit rate 0.48% among 73,000. AID 926, 2007; active means well fitted activation curve with a large enough effect in the main read-out, with a control signal flat, not every such curve was filed as active; inconclusive means small, poorly fitted or top-dose-only effect, or a change in a side signal; inactive means no such curve, though single readings can be large or run the other way; % of control where 0% means no effect;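 further: the control signal comes from parental cells without the receptor; potency means the concentration at half of the fitted maximal effect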
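cAMP rise detected as CNG-channel membrane depolarization by fluorescent dye (emission 590 nm), 30 min after compound, following 60 min dye loading containing 100 uM RO 20-1724 at room temperature. Cells: TSHR/CNG HEK 293, with parental CNG HEK 293 as control.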
ERK AVP inh: qHTS Assay for Inhibitors of the ERK Signaling Pathway using a Homogeneous Screening Assay; HEK293-V1b, vasopressin-stimulated pERK AlphaScreen; Potency, µM (titrated, usually from 57.5 µM), for inactives: at the top dose activity, negative = inhibition, usual class: inhibitors; hit rate 0.99% among 72,000; AID 995, 2007; further: potency means the concentration at half of the fitted maximal effect; on the % scale 0 is the no-effect control and ±100 the full control effect; nearly all actives have a fitted effect of over 55% in size
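qHTS, compounds titrated on V1b-expressing HEK293 cells. Preincubation 30 min at 37C, vasopressin 25 nM for 5 min, lysis 10 min, bead incubation 5 hr at room temperature.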
Tau fil binding: qHTS Assay for Tau Filament Binding. hit rate 2% among 71,000. recombinant tau filaments, thioflavin S fluorescence, 15 h; filaments grown with octadecylsulfate alongside compound. Potency, µM (series often up to 57.1 µM), inactives show at the highest dose activity change, negative = inhibition. Microtubule-associated protein tau (Homo sapiens), P10636;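 further: potency means the concentration at half of the fitted maximal effect; on the % scale 0 is the no-effect control and ±100 the full control effect; actives lower thioflavin S fluorescence by blocking filaments or displacing dye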
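Recombinant tau protein (human, 1 uM final) plus 30 uM ODS in HEPES pH 7.4 with NaCl, DTT and thioflavine S. Compound present from the start; fluorescence at 510 nm after 15 h, 37 C.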
CRE-bla Fsk: Cell signaling CRE-BLA (Fsk stim) | CHO CRE-bla reporter (cAMP response element driving beta-lactamase), forskolin EC10, beta-lactamase ratio | Potency, µM (top dose mostly 38.2 µM), inactives show top-dose activity change, negative = inhibition, hits mostly activators | hit rate 2.5% among 71,000 | AID 662, 2007; active means well fitted activation curve with a large enough effect in the signal ratio, with a control signal flat, not every such curve was filed as active; inconclusive means small, poorly fitted or top-dose-only effect, or effect the other way, or a change in a side signal; the % refers to the signal ratio; further: potency means the concentration at half of the fitted maximal effect; % of control where 0% means no effect
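The 460nm/530nm emission ratio after CCF4 loading defined %Activity, from which AC50 values were obtained. CRE-bla CHO cells received compound dilution series together with an EC10 level of NKH 477 for 3 hours at 37 degrees Celsius.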
Tau ThS bind: Tau ThS binding assay. shares compounds with Tau fil binding. recombinant tau filaments, Thioflavin S fluorescence displacement. Potency, µM. hit rate 40% among 60; calls by dose curve
aSyn ThS displ: Alpha-synuclein ThS binding assay | shares compounds with Tau fil binding | recombinant alpha-synuclein fibrils, ThS fluorescence displacement | Potency, µM | hit rate 40% among 60; calls by dose curve
Abeta ThS displ: Beta amyloid ThS binding assay | Potency, µM | shares compounds with Tau fil binding | Abeta1-42 fibrillization, thioflavin S fluorescence, overnight 37 C | hit rate 50% among 60; calls by dose curve
Target sequence (P05067 whole entry, looked up): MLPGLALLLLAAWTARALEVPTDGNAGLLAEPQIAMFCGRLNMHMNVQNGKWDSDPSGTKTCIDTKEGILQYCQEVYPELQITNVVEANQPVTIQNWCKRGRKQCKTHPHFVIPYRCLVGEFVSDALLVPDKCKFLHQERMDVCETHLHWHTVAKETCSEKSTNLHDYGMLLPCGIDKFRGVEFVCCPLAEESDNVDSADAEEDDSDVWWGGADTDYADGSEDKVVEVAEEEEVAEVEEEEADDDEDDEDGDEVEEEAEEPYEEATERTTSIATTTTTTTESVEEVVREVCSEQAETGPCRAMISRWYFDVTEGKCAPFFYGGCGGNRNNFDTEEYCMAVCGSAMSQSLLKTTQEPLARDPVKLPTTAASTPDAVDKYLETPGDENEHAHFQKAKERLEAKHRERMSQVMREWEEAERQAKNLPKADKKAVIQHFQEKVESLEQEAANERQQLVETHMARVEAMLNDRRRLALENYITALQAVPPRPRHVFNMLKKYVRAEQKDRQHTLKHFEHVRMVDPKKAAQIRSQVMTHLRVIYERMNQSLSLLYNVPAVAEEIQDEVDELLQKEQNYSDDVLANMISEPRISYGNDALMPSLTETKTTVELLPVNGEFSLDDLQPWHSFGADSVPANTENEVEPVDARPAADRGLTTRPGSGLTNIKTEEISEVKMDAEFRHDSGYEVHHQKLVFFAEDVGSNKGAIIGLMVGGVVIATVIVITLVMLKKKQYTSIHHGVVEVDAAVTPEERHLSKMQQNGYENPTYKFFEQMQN
CHO tox 24h: Cell Viability - CRE-beta lactamase CHO cell - 24 hr assay | shares compounds with CRE-bla Fsk | CRE-bla CHO viability, ATP luminescence, 24 h | activity, negative = viability loss, % at 46.1 µM | 120 tested, under 10 active | AID 905, 2007
CHO via 40h: Cell Viability - CRE-beta lactamase CHO cell - 40 hr assay | shares compounds with CRE-bla Fsk | CRE-bla CHO viability, ATP luminescence, 40 h | Potency, µM, inactives show max response, actives largely listed as inhibitors | 120 tested, under 10 active
CRE-luc potent: Confirmation Concentration-Response Assay for Cell signaling CRE-BLA (Fsk stim) - HEK293 CREB Luciferase | AID 907, 2007 | HEK293 CRE-luc2P, NKH477 EC10 potentiation, luminescence, 4 h | Potency, µM (series often up to 38.3 µM), for the others: at the highest dose activity, positive = activation, usual class: activators | shares compounds with CRE-bla Fsk | hit rate 80% among 120
* hit, by the source's call; i = inactive; u = inconclusive; x = no result given; ! = repeats disagree; [ ] = another dose, or the depositor's remark. In the library only some 7.6% were active in any assay of this set; here they are far more common. Unless noted, the call rests on the fitted dose curve; in most records, active means well fitted curve in the direction sought with a large enough effect; inconclusive means small, poorly fitted or top-dose-only effect, or another doubt; inactive means no such curve, though single readings can be large; an effect the other way counts as inactive or inconclusive.

SMILES | HEK293 cAMP cs | TSHR agonist | ERK AVP inh | Tau fil binding | CRE-bla Fsk | CHO tox 24h | CHO via 40h | CRE-luc potent | others
CN1C(=O)CC[C@@H]1c1cccnc1 | 0% | -3% | 16%[25.7 µM] | -11% | u | x | x | x
CC1CCc2c(sc3nc(C4CC4)nc(SCC(=O)NCc4ccco4)c23)C1 (stereo not given) | 7% | 3% | -11% | -17% | -1% | 3 | -2% | 8%
COCCCn1c(=N)c(C(=O)NCC2CCCO2)cc2c(=O)n3cccc(C)c3nc21 (stereo not given) | -8% | -2% | u | 9% | u | x | x | x | Tau ThS bind=u;aSyn ThS displ=u;Abeta ThS displ=u
CCN(C(=O)c1cn(C)c(=O)c2cc(OC)c(OC)cc12)c1cc(OC)ccc1OC | -2% | -4%[11.4 µM] | 18% | 2% | 29% | 1 | -8% | 13µM*
COC(=O)c1ccc(C(NC(=O)OCc2ccccc2)/C(=C/[C@@H](C)C(=O)NCc2ccc(OC)c(O)c2)c2cccnc2)cc1 (stereo not given in full) | 25% | 29% | 17% | -11% | -12% | x | x | x
CN(C)c1nc(N)nc(CSc2n[nH]c(-c3ccccc3)n2)n1 | -4% | -2% | -25% | 11% | 1.6µM* | -6 | -28% | 13µM*
O=C1c2ccccc2-c2onc3ccc(NCCCn4ccnc4)c1c23 | 0% | -33% | 16µM* | 0.13µM* | u | x | x | x | Tau ThS bind=5.5µM*;aSyn ThS displ=3.2µM*;Abeta ThS displ=2.2µM*
CCOC(=O)c1ccccc1NC(=O)c1cc(S(=O)(=O)N2CCOCC2)ccc1F | 22% | 15% | u | 10% | 10µM* | -16 | -15% | 13µM*
COC(=O)c1ccc(CSc2ccc3nnc(-c4cccc(F)c4)n3n2)o1 | 6% | -1% | x | 27% | 7.9µM* | -14 | -18% | 13µM*
CC1(C)Cc2c(sc3nc(SCC#N)n(C4CCCCC4)c(=O)c23)CO1 | x | x | x | x | x | -11 | -20% | 0.63µM*
CC[C@]1(O)C[C@@H]2CN(CCc3c([nH]c4ccccc34)[C@](C(=O)OC)(c3cc4c(cc3OC)N(C=O)[C@H]3[C@@](O)(C(=O)OC)[C@H](C(=O)OC)[C@@]5(CC)C=CCN6CC[C@]43[C@H]65)C2)C1 | 4% | 2% | 3% | u | 0.5µM* | -22 | u | 8%
COC(=O)c1ccc(C(NC(=O)OCc2ccccc2)/C(=C/[C@@H](C)C(=O)NC2CCCCC2)c2cccnc2)cc1 (stereo not given in full) | u | u | 12% | 4% | -17% | x | x | x
CCc1nc(SCC(=O)N2CCc3ccccc32)c2oc3ccccc3c2n1 | 16% | 20% | -7% | -9% | 2% | 9 | -4% | 14µM*
Cc1noc(C)c1C(=O)N1CCC2(CCCN(c3ccncc3)C2)CC1 | 7% | -3% | 9% | -5% | -2% | x | x | x
Cc1cc(C)n(-c2nc(Nc3ccccc3)nc(-n3nc(C)cc3C)n2)n1 | 16% | 19% | 2% | 0% | 12% | -2 | -7% | u
C[C@H](N)CCCC(C)(C)O | -2%[25.6 µM] | -15%[25.6 µM] | 11%[25.7 µM] | 2%[25.6 µM] | 5%[17.1 µM] | x | x | x
Cc1nc(SCC(=O)Nc2ccccc2)c2oc3ccccc3c2n1 | 27% | 16µM* | -3% | 2% | 0.5µM* | -18 | -18% | 5µM*
CC/C(C)=N/O | -7% | -6% | 13% | 12% | -12% | x | x | x
CCNc1ncc2nc(C)c(=O)n(C)c2n1 | 14% | x | u | 50% | u | x | x | x
CCNc1ncc2nc(-c3cn(C)c4ccccc34)c(=O)n(-c3ccccc3)c2n1 | -5% | -1% | u | 299% | u | x | x | x
CC(C)[C@@H](CC(=O)N[C@@H]1CCCC[C@H]1C(=O)N[C@H](CC(=O)N[C@@H](CCC(=O)O)CC(=O)O)Cc1ccccc1)NC(=O)C[C@H](CO)NC(=O)[C@@H]1CCCC[C@H]1N | -10% | 5% | x | 7% | u | x | x | x
CCc1nnc(NC(=O)CSc2nnc(-c3ccoc3C)n2CC(C)C)s1 | -21% | -8% | 16% | 9% | 8% | x | x | x
CN1C(=O)NC(c2ccccc2)C2=C1CN(Cc1ccccc1)C2=O (stereo not given) | x | x | x | x | x | -3 | -1% | 21%
O=C(c1cc(S(=O)(=O)N2CCOCC2)ccc1F)N1CCCc2ccccc21 | 19% | 3% | -3% | 5% | -8% | 2 | -2% | 18%
NCCCc1c(-c2ccccc2)nc(N)[nH]c1=O | -3%[11.4 µM] | 2%[11.4 µM] | 14%[11.5 µM] | 0%[11.4 µM] | 0%[7.6 µM] | x | x | x
SMILES | HEK293 cAMP cs | TSHR agonist | ERK AVP inh | Tau fil binding | CRE-bla Fsk | CHO tox 24h | CHO via 40h | CRE-luc potent | others
COc1ccc([C@@H]2CNC(=O)C2)cc1OC1CCCC1 | -3% | 6% | -11% | u | 0.01µM*! | -6 | -12% | 0.028µM*
Cc1cc(C)c2nc(N3CCCC(C(=O)NCCN4CCOCC4)C3)sc2c1 (stereo not given) | 6% | 0% | 14% | -34% | -19% | x | x | x | Tau ThS bind=i;aSyn ThS displ=i;Abeta ThS displ=i
Cc1cc(C)nc(N2CCN(c3nc(C)nc4c3oc3ccccc34)CC2)n1 | 5% | 14% | -1% | 9% | 0% | 5 | -5% | 3.2µM*
CC(C)Cn1c(N)c(C(=O)NCC2CCCO2)c2nc3ccccc3nc21 (stereo not given) | u | u | -4% | 57% | u | x | x | x
Cc1cccn2c(=O)c3cc(C(=O)NCCN4CCOCC4)c(=N)n(CCc4ccccc4)c3nc12 | -11% | -11% | -15% | 0.5µM* | 13µM* | x | x | x | Tau ThS bind=i;aSyn ThS displ=u;Abeta ThS displ=i
COCc1cc(=O)[nH]c(Nc2nc(C)c3ccc(C)cc3n2)n1 | 11% | 3% | -3% | 2% | 8% | -6 | -26% | u
CCCN(CCC)c1nc2ccccc2n2c(C)nnc12 | 19% | 28% | -20% | 35% | 0% | -10 | -21% | 10µM*
CC[C@@H](c1ccccc1)n1c(=O)n2n(c1=O)[C@H]1[C@H](O)[C@H]3O[C@H]3C(=O)[C@H]1CC2 | 3%[11.4 µM] | 0%[11.4 µM] | 29%[11.5 µM] | x | x | x | x | x
